From publication PMC8769072, “Proteome‐scale mapping of binding sites in the unstructured regions of the human proteome” (Molecular Systems Biology, 2022)

target: MAP1LC3A 2-121, Q9H492

Selected by phage display, active:
TENDDFAILFAPKAAM [ATG2B, Q96BY7] confidence 3
APELWTELTGLAASSE [KIFC2, Q96AC6] confidence 3
PQALERADGSWAWVVL [SLC16A5, O15375] confidence 3
MVEAGGLLEKWTLLEE [APOBR, Q0VD83] confidence 4
VPAFEVLEISPQEVSS [MS4A2, Q01362] confidence 2
LEAEVDFTVIGDYHGS [EPB41L1, Q9H4G0] confidence 2
VLASMKNTYEVLDFLG [HIPK3, Q9H422] confidence 2
LNVSSREEAFTDLSLA [USP35, Q9P2H5] confidence 3
WEDLEARINAENEVPI [CEP170B, Q9Y4F5] confidence 2
DGDTLDSDEFAILDAP [ATG2A, Q2TAZ0] confidence 4
AVQVPESFEHLPPLPE [ATF7IP2, Q5U623] confidence 4
WTDLASIFGSNKDLMG [NLRP2, Q9NX02] confidence 3
DFTFLRPLSVQQPTAL [PCDHGC5, Q9Y5F6] confidence 3
GPEAASGEWELLRLDS [ESPL1, Q14674] confidence 2
EWQHLDSAQRTPYRDM [ZNF487, B1APH4] confidence 2
TDTHWTDLTHLIEKLK [TRIM59, Q8IWR1] confidence 3
HDDFVMIDFKPAFSKD [ATG13, O75143] confidence 3
SPNREWEVLQPAPHQV [NCOR1, O75376] confidence 3
TVNEWAHLQEDTNSHI [ANKRD62, A6NC57] confidence 4
DLNSQDRVDHEEWEMV [STBD1, O95210] confidence 4
WEEFESLQKQEVKNLH [PTPN6, P29350] confidence 2
TAQQLETTTERWLVID [CC2D1A, Q6P1N0] confidence 3
QGSRQDSWEVVEGLRG [OSBPL3, Q9H4L5] confidence 2
ASPQGEWTILELETQH [KIAA1107, Q9UPP5] confidence 3
HLGEWGHLDPAEENLK [ZSCAN18, Q8TBC5] confidence 2
EPWAQLEASDIHTAAA [WDR90, Q96KV7] confidence 3
ANGWQIISSSSGATPT [SP1, P08047] confidence 4
GWDYGIGGGWDHISVR [TECPR1, Q7Z6L1] confidence 2
WVWLGNEAELLESMGD [TMEM132C, Q8N3T6] confidence 4
LPEGFQLLQIDAEGEA [TRMT10B, Q6PF06] confidence 2
WEVVTSAIPRGAWHGA [ZNF419, Q96HQ0] confidence 2
LEDSFAHLQLSGDNTA [RNF146, Q9NTX7] confidence 3
NLAPSDEESSWTTLSQ [APBB2, Q92870] confidence 2
WRDMTTITEDEISKLR [CACTIN, Q8WUQ7] confidence 2
GWETVEMHPAYTEEEL [NUCB1, Q02818] confidence 2
SLEPPSPFELLEPPTS [MAP1S, Q66K74] confidence 3
DSWGIIAEPRQSAFSN [IRS4, O14654] confidence 4
DLTESSSMVDGDWTMV [RIC1, Q4ADV7] confidence 4
YELLTENDMLPNMRIG [JAK2, O60674] confidence 2
AEESFTTLNVDIRNHQ [USP9X, Q93008] confidence 2
RGGGSVGSDVGQRLPV [KCNT1, Q5JUK3] confidence 2
GNSGFQLLDLVHEEGE [SLC7A6OS, Q96CW6] confidence 2
FPSSGFTDLAEIVSRI [PNPLA6, Q8IY17] confidence 3
RQEEKQVLLQADWTLL [ZNF579, Q8NAF0] confidence 2
DAGLGFVDLTDLTDHQ [PEG3, Q9GZU2] confidence 3
VPFTELVVQSITPHQS [BMP2K, Q9NSY1] confidence 3
QVDEVTDLLASFTSLS [ANKRD54, Q6NXT1] confidence 3
WATIEPAPDAASLLAS [AKAP13, Q12802] confidence 3

target: MAP1LC3B 2-119, Q9GZQ8

Selected by phage display, active:
PQALERADGSWAWVVL [SLC16A5, O15375] confidence 3
DIGGFTLLDGKLVLLG [RASAL3, Q86YV0] confidence 4
PHSHDWVWLGNEVELL [TMEM132B, Q14DG7] confidence 2
QEEWALLDPSQKNLYR [ZNF878, C9JN71] confidence 2
DSWEIIEGLKIGQTNV [OSBPL6, Q9BZF3] confidence 3
EPGWVVLDQPDAAAHL confidence 4
AGHQLGLEADGHWGLL [ZNF469, Q96JG9] confidence 3
VDNRESSENWEIIRED confidence 2
KPIKENIEESYVHLDI [FRYL, O94915] confidence 3
PPAPLAHSDDYVHISL [TSC1, Q92574] confidence 2
EPWAQLEASDIHTAAA [WDR90, Q96KV7] confidence 4
HVRDAIRSYTEDWAIV [DOCK7, Q96N67] confidence 2
WVWLGNEAELLESMGD [TMEM132C, Q8N3T6] confidence 3
MAMSNGNNDFVVLSNS [DISP1, Q96F81] confidence 2
QAVTHDNEWEMLSPQP [PRUNE2, Q8WUY3] confidence 4
DLTESSSMVDGDWTMV [RIC1, Q4ADV7] confidence 4
EYEIIETIGNGAYGVV [MAPK7, Q13164] confidence 2
YELLTENDMLPNMRIG [JAK2, O60674] confidence 2
